# TSG101-PTAP inh = blocks PTAP/TSG101 interaction to inhibit HIV-1 budding | AID 493005 | Potency, µM (titrated, usually from 115 µM), inactives show top-dose activity change, negative = inhibition, most hits filed as inhibitors | Fluorescence polarization, FITC-PTAP peptide / Tsg101 binding | 340,000 tested, under 10 active; active = well fitted inhibition curve with a large enough effect in the main read-out, with a control signal flat, not every such curve was filed as active; inconclusive = small, poorly fitted or top-dose-only effect, or effect the other way, or a change in a side signal; inactive = no such curve, though single readings can be large or run the other way; note: % of control where 0% means no effect
# Target sequence (Q99816 whole entry, looked up): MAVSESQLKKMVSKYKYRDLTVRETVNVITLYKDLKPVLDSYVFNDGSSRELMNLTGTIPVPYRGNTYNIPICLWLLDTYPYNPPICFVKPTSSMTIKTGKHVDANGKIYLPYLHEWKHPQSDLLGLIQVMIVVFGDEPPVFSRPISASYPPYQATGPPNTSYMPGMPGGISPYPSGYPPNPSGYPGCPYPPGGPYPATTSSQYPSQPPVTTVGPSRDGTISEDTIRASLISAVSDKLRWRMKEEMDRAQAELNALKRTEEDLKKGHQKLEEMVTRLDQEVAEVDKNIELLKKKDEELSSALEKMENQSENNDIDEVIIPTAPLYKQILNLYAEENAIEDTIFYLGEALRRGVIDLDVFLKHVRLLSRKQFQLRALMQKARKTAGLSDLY
#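 Compounds were pin-transferred onto Tsg101 binding domain (10 uM final) in HEPES pH 7.5 buffer, then FITC-PTAP peptide was added at 50 nM final. After 20 min at RT, polarization reported peptide displacement across a qHTS concentration series.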
# KB-3-1 tox = KB-3-1 parental cell cytotoxicity; Potency, µM (doses to about 46.1 µM), hits mostly cytotoxic; KB-3-1 viability, CellTiter-Glo ATP luminescence, 72 h; AID 1347075; hit rate 1.4% among 400,000; note: % is set by controls: 0 for no effect and ±100 for the full control effect; nearly all actives have a fitted effect of over 60% in size
#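 KB-3-1 parental drug-naive adenocarcinoma cells in DMEM/10% FBS, incubated 72 h at 37 C with pin-transferred compounds across a concentration series. Viability by CellTiter-Glo luminescence; concentration-response curves fitted after normalization.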
# SW480 rerep = DNA re-replication induction in SW480 cells. hit rate 1.8% among 340,000. Potency, µM (doses to about 46.1 µM), for the others: at the highest dose re-replication activation, most hits filed as activators. AID 624297. SW480 DNA re-replication, Hoechst DNA content imaging, 48 h; note: % of control where 0% means no effect; nearly all actives have a fitted effect of over 55% in size
#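 Readout is total intensity of Hoechst-stained nuclei, excited at 405 nm and collected at 500-530 nm. Compound treatment lasted 48 hr at 37 C in 5% CO2 before staining.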
# KB-V1 cytotox = kills drug-selected multidrug resistant KB-V1 cells; KB-V1 MDR cells viability, CellTiter-Glo, 72 h; Potency, µM (top dose mostly 46.1 µM), hits mostly cytotoxic; hit rate 3.4% among 400,000; note: % is set by controls: 0 for no effect and ±100 for the full control effect; nearly all actives have a fitted effect of over 60% in size
#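 Cytotoxicity toward P-gp-expressing KB-V1 cells was determined as loss of CellTiter-Glo luminescence after 72 h at 37 degrees C. Compounds were tested in quantitative HTS format across a concentration range, with curves fitted to normalized data.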
# RGS4 inh = inhibitors of human regulator of G protein signaling 4. P49798. Transcreener GDP fluorescence polarization, RGS4-accelerated GTP hydrolysis. Potency, µM (doses to about 114 µM), inactives show at the highest dose activity change, negative = inhibition, actives largely listed as inhibitors. hit rate 0.039% among 390,000. AID 504845; note: % is set by controls: 0 for no effect and ±100 for the full control effect; nearly all actives have a fitted effect of over 75% in size
# Target sequence (P49798 whole entry, looked up): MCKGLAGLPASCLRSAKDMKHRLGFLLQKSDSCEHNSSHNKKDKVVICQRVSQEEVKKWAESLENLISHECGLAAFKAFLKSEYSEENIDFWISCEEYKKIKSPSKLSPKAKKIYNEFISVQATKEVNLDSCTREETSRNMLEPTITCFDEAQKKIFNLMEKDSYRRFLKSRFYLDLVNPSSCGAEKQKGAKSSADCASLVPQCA
#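 MLSMR compounds (23 nl, pin-transferred) preincubated 10 min at room temperature with a 500nM (2x) first reagent, then RGS4 at 900nM (2x) plus Transcreener GDP mix added; fluorescence polarization (620/688 nm) read before and after 90 min at 30 °C.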
# MCF10A rerep = induces DNA re-replication in MCF 10a normal breast cells; MCF 10A DNA re-replication, Hoechst nuclear intensity, 48 h; Potency, µM (top dose mostly 46.1 µM), inactives show at the highest dose activity, positive = re-replication, usual class: activators; hit rate 2.9% among 350,000; AID 624296; note: % of control where 0% means no effect; nearly all actives have a fitted effect of over 50% in size
# Starred values were filed as active, the others as inactive; i = inactive; u = inconclusive; x = no result shown; [ ] = remark or other dose. Rows were chosen to be rich in hits. Some 6.6% of all compounds tested hit in one or more screens of this group. Unless noted, calls come from the whole dose curve; as a rule, active = well fitted curve in the direction sought with a large enough effect; inconclusive = small, poorly fitted or top-dose-only effect, or another doubt; inactive = no such curve, though single readings can be large; an effect the other way counts as inactive or inconclusive. Potency is the fitted concentration of half-maximal effect.
SMILES,TSG101-PTAP inh,KB-3-1 tox,SW480 rerep,KB-V1 cytotox,RGS4 inh,MCF10A rerep
COc1ccc(C(=O)Nc2cc(C(=O)c3ccccc3)c(C)oc2=O)cc1,0.3%,i,u,i,u,u
O=C(c1ccc(Br)s1)N1CCN(C/C=C/c2ccccc2)CC1,-11.4%,i,-1.2%,14.6µM*,-3.0%,19.5%
COCCN1C=C(C(=O)OC)C(c2ccc(Cl)cc2)C(C(=O)OC)=C1,-3.7%,i,9.2µM*,i,-15.8%,16.4µM*
C#C[C@]1(O)CC[C@@H]2[C@H]3CCC4=CCCC[C@@H]4[C@@H]3CC[C@@]21C,x,x,1.6%[20.6 µM],x,x,10.1µM*
Cc1ccc(-c2noc(CCCC(=O)NC3CCCCC3)n2)cc1,1.5%,u,1.5%,16.4µM*,-10.7%,9.5%
COc1ccc(C2=NN(C(=O)CSc3nc4ccccc4s3)C(c3ccc(OC)cc3)C2)cc1 (configuration not stated),-6.5%,i,4.0%,u,-19.8%,8.6%
Cc1ccc(-c2csc(NCCn3c(-c4ccncc4)nc4ccccc43)n2)cc1,-1.6%,u,0.1%,20.6µM*,-35.0%,2.5%
COc1ccc(/C=C/C(=O)NC2CCCCCCC2)cc1S(=O)(=O)N1CCOCC1,-0.7%,u,x,23.1µM*,-16.1%,u
CCCNC(=O)c1c(C)nn(-c2cccc(C)c2)c1-n1cccc1,x,i,x,i,5.2%,x
CN(c1ccccc1)c1nc(N2CCCC2)nc(-n2ccnc2)n1,-2.6%,i,-8.6%,i,-10.0%,u
O=C(CSC1=NNC(c2ccccn2)S1)Nc1ccccc1 (configuration not stated),-0.5%,i,16.4µM*,i,-32.9%,u
COc1ccccc1-c1sc2cc3c(cc2c1-c1ccc2c(c1)OCO2)OCO3,-5.1%,i,u,i,-10.6%,8.0%
COc1ccccc1C(=O)Nc1ccc(C(=O)OCc2cc(=O)n3nc(C)sc3n2)cc1,x,x,x,x,-14.6%,x
COc1ccccc1N1CCN(C(=O)C2CC=CCC2C(=O)O)CC1 (configuration not stated),-0.1%,i,2.5%,i,-10.8%,-12.9%
CCc1ccc(NC(=O)N2CCC(N3CCN(Cc4ccc(C)cc4)C(=O)C3=O)CC2)cc1,x,i,x,u,-17.1%,x
Cc1ccc(C(=O)NC(=S)Nc2cccc3nsnc23)cc1,-7.4%,i,2.5%,i,-46.0%,0.4%
O=C(Nc1nc(-c2cc(Cl)sc2Cl)cs1)c1ccccc1,-2.5%,u,-1.0%,i,-24.7%,20.6µM*
CN(C)S(=O)(=O)c1ccc(N2C(=O)CC2(/C=C/c2ccccc2)C(=O)NC2CCCC2)cc1 (configuration not stated),-0.7%,i,-0.6%,5.17µM*,-25.2%,-69.0%
Cc1ccc(-c2nnc3ccccc3c2C(=O)Nc2cccc(C(F)(F)F)c2)cc1,x,i,x,i,7.7%,x
OCc1ccccc1O,x,x,-5.5%,x,x,0.5%
CCCCN(CC)C(=O)CCCn1c(=O)c2cccn2c2ccccc21,x,x,x,x,2.3%,x
CCCCn1c(CNC(=O)C23CC4CC(CC(C4)C2)C3)nnc1SCC(=O)Nc1ccccc1,x,i,x,i,0.4%,x
Cc1cc(C(=O)N/N=C/c2ccc(N(C)C)cc2)c2ccccc2n1,-0.6%,9.2µM*,18.4µM*,u,-10.7%,7.08µM*
c1ccc(-c2csc3ncnc(NCC4COc5ccccc5O4)c23)cc1 (configuration not stated),-3.2%,1.64µM*,1.9%,23.1µM*,3.7%,25.9µM*
Cn1c(SCc2ccc(Cl)cc2)nc(C(F)(F)F)cc1=O,-6.8%,u,-3.4%,16.4µM*,8.0%,20.1%
SMILES,TSG101-PTAP inh,KB-3-1 tox,SW480 rerep,KB-V1 cytotox,RGS4 inh,MCF10A rerep
COc1ccc(S(=O)(=O)Nc2ccc(Cc3ccncc3)cc2)cc1OC,-0.4%,u,-2.9%,u,7.6%,10.2%
CCOC(=O)C(NC(=O)c1ccccc1)(OCC1(CC)COC1)C(F)(F)F (configuration not stated),-1.2%,i,-2.8%,18.4µM*,-18.6%,0.0%
Cn1c(N)c(C(C[N+](=O)[O-])c2c(F)cccc2Cl)c(=O)n(C)c1=O (configuration not stated),-2.8%,u,16.4µM*,i,-26.8%,u
N#CC(C#N)=C1C=CC=CN1/C(=C\c1ccco1)C(=O)c1ccc(Br)cc1,-1.8%,u,4.61µM*,i,u,3.26µM*
CCOC(=O)c1c(C)oc2nc(C)nc(NCc3ccc(F)cc3)c12,x,i,x,i,-14.0%,x
CCc1ccc(-n2c(=O)c3c4c(sc3n(CC(=O)N3CCCCC3CC)c2=O)CCC4)cc1 (configuration not stated),x,i,x,i,8.2%,x
CCc1ccc(C(=O)c2cnc3ccc(F)cc3c2S(=O)(=O)c2ccccc2)cc1,x,i,x,i,25.0%,x
NC1=NC(c2ccc(Cl)cc2)C(C(=O)c2ccccc2)N1 (configuration not stated),-0.1%,u,u,i,13.8%,5.8µM*
CCCCCCSc1cc(-c2nc3ccc(C)cn3c2NCCCC)ccc1OC,-1.5%,i,u,u,-4.7%,u
COc1ccc(N2CCc3c(C)nc4c(OC)cccc4c32)cc1,-3.6%,4.61µM*,u,u,19.2%,u
Cn1c(N2CCCC2)nc2c1c(=O)n(Cc1ccc(Cl)cc1)c(=O)n2C,-7.8%,i,-3.2%,u,-6.1%,6.1%
OC[C@H]1NC[C@H](O)[C@@H](O)[C@H]1O,x,x,x,x,i,x
O=C(O)CCN1C(=O)c2ccc(NC(=O)c3cccs3)cc2C1=O,0.8%,i,10.7%,i,34.1%,20.6µM*
NC(=O)C(=O)N/N=C/c1c2ccccc2cc2ccccc12,-4.6%,i,u,i,21.5%,23.1µM*
O=C(Nc1nc2cc3c(cc2s1)OCCO3)c1ccco1,-0.6%,u,u,11.6µM*,0.3%,u
Cc1cc(NC(=O)c2cc(-c3ccncc3)nc3c(C)cccc23)no1,-0.2%,3.26µM*,6.51µM*,3.66µM*,12.7%[11.4 µM],u
COc1cc(C(=O)NCCOc2cc(C)ccc2C(C)C)cc(OC)c1OC,-6.0%,u,u,16.4µM*,-10.6%[56.9 µM],u
CCCC(=O)Nc1ccc2c(c1)c1ccccc1n2CC,-13.4%,u,u,u,38.3%,20.6µM*
COC(=O)c1ccc(NC(=O)c2nc(SCc3ccccc3F)ncc2Cl)cc1,x,i,x,i,x,x
Cc1ccc(NC(=O)c2nnn(CC(=O)Nc3ccc(C)c(Cl)c3)c2N)c(C)c1,x,x,x,x,-9.4%,x
CCOc1ccccc1NC(=O)C(OC(=O)c1ccccc1O)c1ccccc1 (configuration not stated),-0.1%,i,-6.8%,11.6µM*,-17.3%,20.7%

# Assay outcomes from PubChem.
